# Reference: PubChem BioAssay (Tox21)
# Unmarked numbers belong to inactive results. Records with an inconclusive call do not appear. Where a call stands in place of a potency, no number is given. Calls of active or inactive are those of the source. Calls come from the whole dose curve; as a rule, active = well fitted curve in the direction sought with a large enough effect in the repeat runs; inconclusive = weak or mixed curves; inactive = no such curve, though single readings can be large; an effect the other way counts as inactive or inconclusive.
# What was measured:
# [1] = Caspase-3/7 induction in HepG2 cells by small molecules, qHTS assay (AID 1346978); note: nearly all actives have a fitted effect of over 15% in size
# Method in brief: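 Wild-type HepG2 cells (2,000/well) were settled 5 h at 37 C, 5% CO2, then exposed to compounds in DMSO for 17 h. Caspase-3/7 activity was read by luminescence 30 min after adding Caspase-Glo 3/7 reagent at room temperature.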
# [2] = Caspase-3/7 induction in CHO-K1 cells by small molecules, qHTS cell viability counter screen (AID 1346979); note: nearly all actives have a fitted effect of over 35% in size; note: potency is the fitted concentration of half-maximal effect
# Method in brief: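 Multiplexed with Caspase-Glo 3/7 in CHO-K1 cells, this counter screen added CellTiter-Fluor after 16hr of compound exposure and recorded fluorescence 1hr later.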
# [3] = Caspase-3/7 induction in HepG2 cells by small molecules, qHTS cell viability counter screen (AID 1346981); note: nearly all actives have a fitted effect of over 30% in size; note: potency is the fitted concentration of half-maximal effect; for activity change, negative = cytotoxicity: series mostly up to about 92 µM
# Method in brief: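 HepG2, WT, 2,000 cells/well; 5 hr pre-incubation 37 C/5% CO2; compound pin-transferred from DMSO; 16 hr exposure; CellTiter-Fluor, 1 hr; fluorescence read.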
# [4] = molecular target: Nuclear receptor subfamily 1 group I member 2 (Homo sapiens) (UniProt O75469); assay: Human pregnane X receptor (PXR) small molecule agonists, qHTS assay (AID 1346982); note: nearly all actives have a fitted effect of over 35% in size; note: potency is the fitted concentration of half-maximal effect
# Method in brief: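 Luciferase signal from ONE-Glo (30 min, room temperature) measured activation of hPXR-driven CYP3A4 reporter expression in PXR-Luc HepG2 cells treated with compounds for 24 hr at 37 C.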
# [5] = molecular target: Nuclear receptor subfamily 1 group I member 2 (Rattus norvegicus) (UniProt Q9R1A7); assay: Rat pregnane X receptor (rPXR) activation by small molecules, qHTS assay (AID 1346983); details: rPXR luciferase reporter cells, One-Glo luminescence, 24 h; max activation: active compounds read high; note: nearly all actives have a fitted effect of over 20% in size; note: potency is the fitted concentration of half-maximal effect
# Method in brief: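 Cell-based rPXR luciferase reporter assay, 2,000 cells per well, rested 5hr at 37 C before compound addition in DMSO, then 24 hr at 37 C. One-Glo reagent was added and luminescence read after 30 min at room temperature.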
# [6] = molecular target: Nuclear receptor subfamily 1 group I member 2 (Homo sapiens) (UniProt O75469); assay: CYP3A4 induction through human pregnane X receptor (PXR) by small molecules, qHTS assay (AID 1346984); note: nearly all actives have a fitted effect of over 40% in size; note: potency is the fitted concentration of half-maximal effect
# Method in brief: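 Luminescence readout: luciferase signal after One-Glo (30 min, room temperature), following 3 h at 37C with 3uM final Luciferin-IPA P450 substrate. Cells were DPX-2 (HepG2, PXR/CYP3A4-luc co-transfected) dosed for 24 h.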
# [7] = molecular target: Nuclear receptor subfamily 1 group I member 2 (Homo sapiens) (UniProt O75469); assay: Human pregnane X receptor (PXR) activation by small molecules, qHTS assay (AID 1346985); note: nearly all actives have a fitted effect of over 40% in size; note: potency is the fitted concentration of half-maximal effect
# Method in brief: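 DPX-2 cells (HepG2 co-transfected with a PXR response element and a CYP3A4-promoter luciferase construct) were seeded at 2,000 per well, rested 5 hr at 37C, then exposed to DMSO-dissolved compounds for 24 hr. Activation was read as luciferase luminescence.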
# [8] = molecular target: Cytochrome P450 2D6 (Homo sapiens) (UniProt P10635); assay: Cytochrome P450 Family 2 Subfamily D Member 6 (CYP2D6) small molecule antagonists: luciferase reporter qHTS assay (AID 1671196); note: nearly all actives have a fitted effect of over 50% in size; note: potency is the fitted concentration of half-maximal effect
# Method in brief: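 Read-out is luminescence from luciferin formed by CYP2D6 turnover of a proluciferin substrate, recorded as relative luminescence units. Reactions ran 1 h at room temperature after NADPH regeneration solution was added.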
# [9] = Caspase-3/7 induction in CHO-K1 cells by small molecules, qHTS assay (AID 1346980); note: nearly all actives have a fitted effect of over 15% in size
# Method in brief: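 Wild-type cells were seeded at 1,500 per well and settled 5 hr at 37 C, 5% CO2, then exposed to DMSO-dissolved compounds for 17 hr. Caspase-Glo 3/7 reagent was added, and luminescence was read after 30min at room temperature.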
# [10] = Human pregnane X receptor (PXR) small molecule agonists, qHTS cell viability counter screen (AID 1346977); note: nearly all actives have a fitted effect of over 50% in size; note: potency is the fitted concentration of half-maximal effect
# Method in brief: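 After a 5hr pre-incubation, PXR-Luc HepG2 cells received compounds plus positive control in DMSO and were kept 24hr at 37C. Cell viability was quantified by fluorescence from CellTiter-Fluor added for the final hour.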
# Nuclear receptor subfamily 1 group I member 2 (Rattus norvegicus), sequence (Q9R1A7 whole entry, looked up): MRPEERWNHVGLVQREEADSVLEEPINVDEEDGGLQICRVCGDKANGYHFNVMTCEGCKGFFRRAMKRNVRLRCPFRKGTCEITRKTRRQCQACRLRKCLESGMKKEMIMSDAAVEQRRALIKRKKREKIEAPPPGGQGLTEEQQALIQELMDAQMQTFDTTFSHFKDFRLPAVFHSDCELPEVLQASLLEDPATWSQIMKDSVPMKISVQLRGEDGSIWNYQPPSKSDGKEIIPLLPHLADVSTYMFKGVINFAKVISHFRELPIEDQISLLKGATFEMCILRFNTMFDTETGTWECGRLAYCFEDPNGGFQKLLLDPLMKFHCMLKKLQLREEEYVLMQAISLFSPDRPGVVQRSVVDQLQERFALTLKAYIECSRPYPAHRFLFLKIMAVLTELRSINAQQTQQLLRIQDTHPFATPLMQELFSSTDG
# Cytochrome P450 2D6 (Homo sapiens), sequence (P10635 whole entry, looked up): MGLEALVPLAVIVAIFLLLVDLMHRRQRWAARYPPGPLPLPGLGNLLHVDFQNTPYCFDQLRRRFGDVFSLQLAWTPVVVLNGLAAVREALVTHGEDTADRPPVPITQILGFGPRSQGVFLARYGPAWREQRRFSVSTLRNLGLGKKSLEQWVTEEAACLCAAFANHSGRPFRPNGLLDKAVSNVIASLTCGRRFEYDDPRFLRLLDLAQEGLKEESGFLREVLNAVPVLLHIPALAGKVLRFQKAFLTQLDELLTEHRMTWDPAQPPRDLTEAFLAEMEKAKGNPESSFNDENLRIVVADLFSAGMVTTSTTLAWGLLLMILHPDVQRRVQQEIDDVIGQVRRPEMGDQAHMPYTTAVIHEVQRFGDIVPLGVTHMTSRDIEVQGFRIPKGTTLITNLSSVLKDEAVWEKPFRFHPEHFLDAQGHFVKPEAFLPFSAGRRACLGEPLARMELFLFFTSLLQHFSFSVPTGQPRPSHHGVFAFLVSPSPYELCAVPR
# Nuclear receptor subfamily 1 group I member 2 (Homo sapiens), sequence (O75469 whole entry, looked up): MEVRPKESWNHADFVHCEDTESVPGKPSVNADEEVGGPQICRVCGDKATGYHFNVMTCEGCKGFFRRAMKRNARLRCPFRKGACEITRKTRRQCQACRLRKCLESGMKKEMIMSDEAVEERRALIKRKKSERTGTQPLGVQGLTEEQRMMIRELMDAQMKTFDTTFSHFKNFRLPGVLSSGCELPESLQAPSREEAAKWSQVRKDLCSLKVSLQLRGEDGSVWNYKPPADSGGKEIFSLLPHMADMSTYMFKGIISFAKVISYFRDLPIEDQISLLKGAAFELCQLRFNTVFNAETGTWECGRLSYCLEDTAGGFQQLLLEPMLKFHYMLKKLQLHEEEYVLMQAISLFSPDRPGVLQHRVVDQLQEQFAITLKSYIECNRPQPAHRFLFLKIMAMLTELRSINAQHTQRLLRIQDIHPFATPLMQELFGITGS
compound,measurement,setting,value
CCCCc1cc2ccccc2c(OCCN(C)C)n1,outcome,[1],inactive
same,Potency,[2],inactive
same,Potency,[3],inactive
same,Potency,[4],inactive
same,max activation,[5],6.03%
same,Potency,[6],inactive
same,Potency,[7],inactive
same,Potency,[8],4.36 µM (active)
CC(C)(C)c1cc(O)c(C(C)(C)C)cc1O,outcome,[1],inactive
same,Potency,[2],61.1 µM (active)
same,Potency,[9],inactive
Cc1ccccc1N=Nc1ccc(N=Nc2c(O)ccc3ccccc23)c(C)c1,outcome,[1],inactive
same,Potency,[2],13.3 µM (active)
same,Potency,[9],inactive
same,max activation,[5],6.7%
same,Potency,[6],7.94 µM (active)
same,Potency,[7],inactive
same,Potency,[8],inactive
CCCCOc1ccc(CC(=O)NO)cc1,outcome,[1],inactive
same,Potency,[2],23.7 µM (active)
same,Potency,[9],inactive
same,max activation,[5],-0.916%
same,Potency,[6],inactive
same,Potency,[7],inactive
same,Potency,[8],15.5 µM (active)
CCCCCCOC(=O)CCC,Potency,[10],inactive
same,outcome,[1],inactive
same,Potency,[4],inactive
same,Potency,[8],inactive
CN(C)CC/C=C1\c2ccccc2COc2ccccc21,outcome,[1],inactive
same,Potency,[2],inactive
same,Potency,[9],inactive
same,Potency,[3],inactive
CN1CCC(OC(c2ccccc2)c2ccccc2)CC1,outcome,[1],inactive
same,Potency,[2],inactive
same,Potency,[9],inactive
same,Potency,[3],inactive
OC(CCN1CCCCC1)(c1ccccc1)C1CCCCC1 (stereo unspecified),outcome,[1],inactive
same,Potency,[9],inactive
same,Potency,[3],inactive
same,max activation,[5],-2.68%
same,Potency,[6],inactive
same,Potency,[7],inactive
same,Potency,[8],0.977 µM (active)
O=CNc1ccccc1,outcome,[1],inactive
same,Potency,[9],inactive
same,Potency,[3],inactive
same,Potency,[4],inactive
same,Potency,[8],inactive
CN1CCC(=C2c3ccccc3C=Cc3ccccc32)CC1,outcome,[1],inactive
same,Potency,[9],inactive
same,Potency,[4],inactive
same,Potency,[8],2.45 µM (active)
CCC(C)N(C)C(=O)c1cc2ccccc2c(-c2ccccc2Cl)n1 (stereo unspecified),outcome,[1],inactive
same,Potency,[9],inactive
same,Potency,[4],0.498 µM (active)
same,Potency,[8],inactive
CC(=O)c1ccc2c(c1)[C@H](NC(=O)c1ccc(F)cc1)[C@@H](O)C(C)(C)O2,Potency,[10],inactive
same,outcome,[1],inactive
same,Potency,[4],inactive
same,Potency,[8],18.8 µM (active)
C[C@@H](C1=C(CCN(C)C)Cc2ccccc21)c1ccccn1,outcome,[1],inactive
same,Potency,[2],inactive
same,Potency,[9],inactive
same,Potency,[3],inactive
same,Potency,[4],inactive
same,Potency,[8],11 µM (active)
O=C(/C=C/c1ccc(O)c(O)c1)O[C@@H]1C[C@](O)(C(=O)O)C[C@@H](O)[C@H]1O,outcome,[1],inactive
same,Potency,[9],inactive
same,Potency,[3],inactive
same,Potency,[8],inactive
CCOC(=O)[C@H](CCc1ccccc1)N[C@H]1CCc2ccccc2N(CC(=O)O)C1=O,Potency,[10],26.6 µM (active)
same,Potency,[9],inactive
same,Potency,[4],23.7 µM (active)
same,Potency,[6],10 µM (active)
C[C@H](CCC(=O)O)[C@H]1CC[C@H]2[C@@H]3[C@H](O)C[C@@H]4C[C@H](O)CC[C@]4(C)[C@H]3CC[C@]12C,Potency,[10],inactive
same,max activation,[5],-0.524%
same,Potency,[6],inactive
same,Potency,[7],inactive
same,Potency,[8],56.6 µM (active)
O=C=NC1CCC(CC2CCC(N=C=O)CC2)CC1 (stereo unspecified),outcome,[1],inactive
same,Potency,[2],inactive
same,Potency,[9],inactive
same,Potency,[3],inactive
same,Potency,[8],35.6 µM (active)
CCOc1cc(OCC)c(C(=O)CCC(=O)O)cc1OCC,outcome,[1],inactive
same,Potency,[2],inactive
same,Potency,[9],inactive
same,Potency,[3],inactive
same,max activation,[5],-2.62%
same,Potency,[6],inactive
same,Potency,[7],inactive
same,Potency,[8],inactive
CC(C)(C)c1ccc(OCC2CO2)cc1 (stereo unspecified),outcome,[1],inactive
same,Potency,[9],inactive
same,Potency,[4],35.1 µM (active)
CN1CCC(=C2c3ccccc3CCc3sccc32)CC1,outcome,[1],inactive
same,Potency,[9],inactive
same,Potency,[3],inactive
same,max activation,[5],0.0937%
same,Potency,[6],28.2 µM (active)
same,Potency,[7],inactive
same,Potency,[8],1.23 µM (active)
CNCC[C@@H](Oc1ccccc1C)c1ccccc1,outcome,[1],inactive
same,Potency,[2],inactive
same,Potency,[9],inactive
same,Potency,[3],inactive
same,Potency,[4],inactive
Nc1ccc(C(=O)Nc2ccccc2N)cc1,Potency,[9],inactive
same,Potency,[3],inactive
same,Potency,[4],8.41 µM (active)
same,Potency,[5],3.55 µM (active)
same,Potency,[6],inactive
same,Potency,[7],11.2 µM (active)
same,Potency,[8],inactive
CN1CCN(C2=Nc3cc(Cl)ccc3Nc3ccccc32)CC1,Potency,[10],23.7 µM (active)
same,Potency,[9],inactive
same,Potency,[3],23.7 µM (active)
O=C(O)C(c1ccc(Cl)cc1)c1ccc(Cl)cc1,Potency,[10],inactive
same,Potency,[2],inactive
same,Potency,[9],inactive
same,Potency,[3],inactive
same,Potency,[4],inactive
same,Potency,[8],inactive
O=C(CC(=O)c1ccccc1)c1ccccc1,outcome,[1],inactive
same,Potency,[9],inactive
same,Potency,[3],inactive
Cc1nc2ccccc2n1Cc1ccc(Cl)cc1,outcome,[1],inactive
same,Potency,[2],7.5 µM (active)
same,Potency,[9],inactive
same,Potency,[3],inactive
same,max activation,[5],-21.8%
same,Potency,[6],inactive
same,Potency,[7],inactive
same,Potency,[8],15.5 µM (active)
CC(C)(C)C(=O)OCOP(=O)(COCCn1cnc2c(N)ncnc21)OCOC(=O)C(C)(C)C,outcome,[1],inactive
same,Potency,[9],inactive
same,Potency,[4],11.9 µM (active)
same,max activation,[5],-2.44%
same,Potency,[6],inactive
same,Potency,[7],inactive
same,Potency,[8],inactive
c1ccc(OCc2ccc(CCCN3CCOCC3)cc2)cc1,outcome,[1],inactive
same,Potency,[3],inactive
same,Potency,[4],2.37 µM (active)
same,Potency,[6],inactive
same,Potency,[7],inactive
same,Potency,[8],15.5 µM (active)
O=S1(=O)c2cccc3cccc(c23)N1CCCN1CCN(c2ccc(F)cc2)CC1,outcome,[1],inactive
same,Potency,[2],inactive
same,Potency,[9],inactive
same,Potency,[3],inactive
same,Potency,[4],4.73 µM (active)
same,Potency,[6],inactive
same,Potency,[7],15.8 µM (active)
same,Potency,[8],1.55 µM (active)
O=C(CCN1CCN2CCCC2C1)N1c2ccccc2Sc2ccc(Cl)cc21 (stereo unspecified),caspase activation,[1],1.09% [at 19 µM]
same,"activity change, negative = cytotoxicity",[2],-16.9% [at 19 µM]
same,caspase-3/7 activation,[9],0.894% [at 19 µM]
same,max activation,[5],3.92%
same,Potency,[6],12.6 µM (active)
same,Potency,[7],12.6 µM (active)
same,Potency,[8],6.74 µM (active)
CCCCCOC(=O)COc1cc(N2C(=O)C3=C(CCCC3)C2=O)c(F)cc1Cl,outcome,[1],inactive
same,Potency,[2],inactive
same,Potency,[9],inactive
same,Potency,[8],25.2 µM (active)
CC(C)(C)c1cc(CO)cc(C(C)(C)C)c1O,Potency,[10],inactive
same,outcome,[1],inactive
same,Potency,[3],inactive
same,Potency,[8],72.4 µM (active)
